Source: ChEMBL document CHEMBL3988442, “University of Dundee, Small-Polar-MMV Screening Library” (2021)
For some assays here: Potency and affinity values are given separately.

Legend:
Design in all cases: scale not given: direction of the effect not stated beside the values
[1] = molecular target: Protein translocase subunit SecA (Escherichia coli (strain K12)) (UniProt P10408); experiment: Assay to Identify E. coli SecA ATPase Inhibitors; type: functional; details: 30 µM
[2] = molecular target: T1, Ubiquitin-activating enzyme e1, putative (Leishmania donovani (strain BPK282A1)) (UniProt E9BSI1); experiment: Leishmania donovani Ubiquitin Activating Enzyme (LdE1); type: functional; details: 30 µM
T1 sequence (whole entry): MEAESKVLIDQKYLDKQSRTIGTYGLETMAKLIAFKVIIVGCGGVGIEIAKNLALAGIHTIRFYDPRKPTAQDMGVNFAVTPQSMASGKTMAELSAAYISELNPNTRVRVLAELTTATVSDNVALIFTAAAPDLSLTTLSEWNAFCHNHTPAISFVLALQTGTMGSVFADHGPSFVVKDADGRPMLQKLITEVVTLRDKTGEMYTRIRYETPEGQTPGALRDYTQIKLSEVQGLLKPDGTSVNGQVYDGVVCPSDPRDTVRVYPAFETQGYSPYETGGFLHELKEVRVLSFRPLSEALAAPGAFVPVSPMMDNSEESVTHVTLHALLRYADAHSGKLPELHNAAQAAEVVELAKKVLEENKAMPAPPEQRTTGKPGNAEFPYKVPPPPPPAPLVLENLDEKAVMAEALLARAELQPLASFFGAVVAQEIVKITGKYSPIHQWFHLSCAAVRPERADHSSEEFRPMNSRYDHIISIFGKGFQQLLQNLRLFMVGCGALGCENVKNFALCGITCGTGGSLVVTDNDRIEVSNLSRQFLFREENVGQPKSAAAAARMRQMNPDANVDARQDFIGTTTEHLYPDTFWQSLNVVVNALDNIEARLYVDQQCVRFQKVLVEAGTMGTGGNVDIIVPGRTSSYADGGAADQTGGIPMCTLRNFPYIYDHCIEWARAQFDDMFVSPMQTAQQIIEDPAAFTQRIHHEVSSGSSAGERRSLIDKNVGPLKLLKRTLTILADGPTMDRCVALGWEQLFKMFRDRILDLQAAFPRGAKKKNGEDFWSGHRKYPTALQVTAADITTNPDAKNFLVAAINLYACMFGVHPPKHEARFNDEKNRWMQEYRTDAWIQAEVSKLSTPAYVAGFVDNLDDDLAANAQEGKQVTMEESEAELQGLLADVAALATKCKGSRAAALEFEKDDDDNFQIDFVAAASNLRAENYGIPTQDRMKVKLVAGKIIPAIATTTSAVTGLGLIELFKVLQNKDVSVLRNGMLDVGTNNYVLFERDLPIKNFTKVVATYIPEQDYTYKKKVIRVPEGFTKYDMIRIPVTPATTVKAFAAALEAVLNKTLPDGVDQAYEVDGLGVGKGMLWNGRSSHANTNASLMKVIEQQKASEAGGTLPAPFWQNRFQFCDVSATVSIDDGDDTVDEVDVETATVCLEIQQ

[3] = molecular target: AMP-activated protein kinase, AMPK (Homo sapiens) (UniProt P54646+O43741+P54619+Q9UGJ0+Q9Y478+Q13131+Q9UGI9); experiment: AMP-dependent Kinase enzyme assay. An in vitro enzyme assay that detects ADP turnover that is directly proportional to AMPK activity. This uses naive AMPK that is activated during the assay with MK-8722; type: functional; details: 30 µM
[4] = molecular target: Sialic acid-binding Ig-like lectin 9 (Homo sapiens) (UniProt Q9Y336); experiment: Hs-Siglec9 ALPHAscreen SOP 20170721; details: 10 µM
Trypanosoma cruzi = experiment: Trypanosoma cruzi phosphomannomutase and mannose-1-phosphate guanylyltransferase assay; type: functional; details: 10 µM
[5] = molecular target: T2, Arginase-2, mitochondrial (Homo sapiens) (UniProt P78540); experiment: in vitro enzyme assay to detect the production of urea directly proportional to the activity of Arginase II; type: functional; details: 33.3 µM; also: in the data most compounds retested in dose-response had high values
T2 sequence (whole entry): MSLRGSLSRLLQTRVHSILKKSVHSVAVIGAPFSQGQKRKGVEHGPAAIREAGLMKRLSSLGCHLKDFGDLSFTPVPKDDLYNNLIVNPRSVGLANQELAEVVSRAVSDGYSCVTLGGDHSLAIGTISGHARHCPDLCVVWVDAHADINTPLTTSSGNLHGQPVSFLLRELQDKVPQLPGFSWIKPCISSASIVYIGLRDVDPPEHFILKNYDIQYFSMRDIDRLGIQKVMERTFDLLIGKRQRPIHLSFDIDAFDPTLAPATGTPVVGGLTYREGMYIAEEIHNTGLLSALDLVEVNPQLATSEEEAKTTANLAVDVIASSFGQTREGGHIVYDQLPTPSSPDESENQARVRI

[6] = molecular target: T3, Proteasome subunit beta (Trypanosoma cruzi) (UniProt O96673); experiment: Trypanosoma cruzi proteasome chymotrypsin-like activity (TcProtChymo) assay.; also: in the data most compounds retested in dose-response had high values; type: functional; details: 9.37 µM
T3 sequence (whole entry): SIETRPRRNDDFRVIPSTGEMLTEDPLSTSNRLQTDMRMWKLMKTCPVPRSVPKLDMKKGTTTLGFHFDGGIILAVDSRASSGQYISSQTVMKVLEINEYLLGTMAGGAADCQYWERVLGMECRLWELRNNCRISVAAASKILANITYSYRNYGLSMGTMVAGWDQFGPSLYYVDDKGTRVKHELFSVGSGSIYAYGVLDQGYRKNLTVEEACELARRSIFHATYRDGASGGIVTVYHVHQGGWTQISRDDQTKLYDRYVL

Homo sapiens = species: Homo sapiens; experiment: To identify inhibition of the IFN signalling (Jak-Stat) pathway via expression of an eGFP reporter gene under the control of an IFN-stimulated response element (ISRE) containing MxA promoter.; type: functional; details: 30 µM
[7] = molecular target: T4, Tyrosyl-tRNA synthetase, putative (Trypanosoma cruzi (strain CL Brener)) (UniProt Q4DSP6); experiment: Trypanosoma cruzi tyrosyl tRNA synthetase (TcYRS) _High Tyrosine SOP; type: functional; details: 30 µM; also: in the data most compounds retested in dose-response had high values
T4 sequence (whole entry): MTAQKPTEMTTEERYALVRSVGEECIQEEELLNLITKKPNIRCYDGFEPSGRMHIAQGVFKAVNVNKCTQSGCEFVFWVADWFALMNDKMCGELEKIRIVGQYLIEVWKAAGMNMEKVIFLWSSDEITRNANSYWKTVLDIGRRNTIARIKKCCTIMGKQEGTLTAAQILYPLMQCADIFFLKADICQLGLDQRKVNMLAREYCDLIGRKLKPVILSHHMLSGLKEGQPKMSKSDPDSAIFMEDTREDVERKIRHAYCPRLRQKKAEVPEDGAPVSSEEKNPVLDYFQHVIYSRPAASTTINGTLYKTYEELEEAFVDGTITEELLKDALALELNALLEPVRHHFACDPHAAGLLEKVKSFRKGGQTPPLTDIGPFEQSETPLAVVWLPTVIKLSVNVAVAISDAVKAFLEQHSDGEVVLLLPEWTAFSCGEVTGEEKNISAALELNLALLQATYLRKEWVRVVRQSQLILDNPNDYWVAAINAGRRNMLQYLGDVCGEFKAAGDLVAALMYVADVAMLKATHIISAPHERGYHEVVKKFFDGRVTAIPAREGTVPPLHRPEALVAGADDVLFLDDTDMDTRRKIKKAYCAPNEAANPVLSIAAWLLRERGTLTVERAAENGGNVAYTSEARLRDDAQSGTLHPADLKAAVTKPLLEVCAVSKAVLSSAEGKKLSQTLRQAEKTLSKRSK

[8] = molecular target: T4, Tyrosyl-tRNA synthetase, putative (Trypanosoma cruzi (strain CL Brener)); experiment: Trypanosoma cruzi tyrosyl tRNA synthetase (TcYRS) SOP; type: functional; details: 30 µM
[9] = molecular target: Chromo domain-containing protein 1 (Saccharomyces cerevisiae (strain ATCC 204508 / S288c) (Baker's yeast)) (UniProt P32657); experiment: ScCHD-1 Enzyme Inhibition Assay; type: functional; details: 30 µM; also: in the data most compounds retested in dose-response had high values
Sequence of Chromo domain-containing protein 1 (Saccharomyces cerevisiae (strain ATCC 204508 / S288c) (Baker's yeast)) (P32657 whole entry, the tested form may be a part): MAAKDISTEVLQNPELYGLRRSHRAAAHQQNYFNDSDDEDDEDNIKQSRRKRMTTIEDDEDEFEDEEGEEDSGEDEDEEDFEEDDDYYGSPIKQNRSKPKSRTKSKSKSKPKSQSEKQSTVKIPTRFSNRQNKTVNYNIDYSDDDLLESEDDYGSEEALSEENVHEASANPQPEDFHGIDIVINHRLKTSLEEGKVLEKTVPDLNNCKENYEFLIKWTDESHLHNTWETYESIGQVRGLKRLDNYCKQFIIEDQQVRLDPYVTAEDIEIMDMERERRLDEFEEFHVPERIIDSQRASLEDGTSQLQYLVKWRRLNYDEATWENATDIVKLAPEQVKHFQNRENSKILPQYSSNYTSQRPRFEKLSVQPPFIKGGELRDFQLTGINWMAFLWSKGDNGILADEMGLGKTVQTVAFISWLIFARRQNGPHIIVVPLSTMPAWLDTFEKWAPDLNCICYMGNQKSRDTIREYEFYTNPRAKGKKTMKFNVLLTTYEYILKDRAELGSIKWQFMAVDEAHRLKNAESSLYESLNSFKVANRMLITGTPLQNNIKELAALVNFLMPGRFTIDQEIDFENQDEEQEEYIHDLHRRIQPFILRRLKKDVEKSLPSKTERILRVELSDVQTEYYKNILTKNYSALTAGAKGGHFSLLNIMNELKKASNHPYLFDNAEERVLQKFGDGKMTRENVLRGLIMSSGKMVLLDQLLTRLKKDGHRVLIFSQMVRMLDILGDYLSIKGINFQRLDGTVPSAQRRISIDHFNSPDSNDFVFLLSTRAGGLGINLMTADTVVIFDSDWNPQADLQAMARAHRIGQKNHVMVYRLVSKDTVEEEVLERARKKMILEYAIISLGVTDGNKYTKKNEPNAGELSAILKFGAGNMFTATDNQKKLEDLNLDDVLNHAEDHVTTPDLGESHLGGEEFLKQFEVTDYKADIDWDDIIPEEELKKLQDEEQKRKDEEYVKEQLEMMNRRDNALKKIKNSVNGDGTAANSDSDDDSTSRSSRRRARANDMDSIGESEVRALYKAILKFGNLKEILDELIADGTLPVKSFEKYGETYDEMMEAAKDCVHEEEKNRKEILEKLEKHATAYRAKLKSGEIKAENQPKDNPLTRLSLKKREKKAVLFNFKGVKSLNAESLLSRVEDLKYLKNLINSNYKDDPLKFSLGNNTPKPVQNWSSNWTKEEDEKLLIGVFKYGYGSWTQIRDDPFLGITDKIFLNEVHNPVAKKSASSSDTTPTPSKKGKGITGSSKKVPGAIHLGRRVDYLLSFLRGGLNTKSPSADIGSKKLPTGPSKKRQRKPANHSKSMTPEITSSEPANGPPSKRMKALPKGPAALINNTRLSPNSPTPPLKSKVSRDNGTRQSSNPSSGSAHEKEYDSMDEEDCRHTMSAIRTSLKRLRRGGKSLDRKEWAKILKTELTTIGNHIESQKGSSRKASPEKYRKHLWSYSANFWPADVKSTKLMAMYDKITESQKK

Sequence of Sialic acid-binding Ig-like lectin 9 (Homo sapiens) (Q9Y336 whole entry): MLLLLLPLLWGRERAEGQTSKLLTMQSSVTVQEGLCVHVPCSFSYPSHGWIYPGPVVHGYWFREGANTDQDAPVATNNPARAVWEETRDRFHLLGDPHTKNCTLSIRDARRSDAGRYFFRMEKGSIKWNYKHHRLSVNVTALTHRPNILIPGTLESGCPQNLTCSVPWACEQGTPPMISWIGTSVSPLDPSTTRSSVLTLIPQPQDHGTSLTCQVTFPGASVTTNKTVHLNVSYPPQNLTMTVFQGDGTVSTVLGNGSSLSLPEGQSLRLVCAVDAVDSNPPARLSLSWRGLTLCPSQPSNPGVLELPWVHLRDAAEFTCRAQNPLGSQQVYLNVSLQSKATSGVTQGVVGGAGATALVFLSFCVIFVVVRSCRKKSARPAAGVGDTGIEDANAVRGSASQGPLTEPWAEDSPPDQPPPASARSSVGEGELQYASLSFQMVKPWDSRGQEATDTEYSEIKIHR
Sequence of Protein translocase subunit SecA (Escherichia coli (strain K12)) (P10408 whole entry): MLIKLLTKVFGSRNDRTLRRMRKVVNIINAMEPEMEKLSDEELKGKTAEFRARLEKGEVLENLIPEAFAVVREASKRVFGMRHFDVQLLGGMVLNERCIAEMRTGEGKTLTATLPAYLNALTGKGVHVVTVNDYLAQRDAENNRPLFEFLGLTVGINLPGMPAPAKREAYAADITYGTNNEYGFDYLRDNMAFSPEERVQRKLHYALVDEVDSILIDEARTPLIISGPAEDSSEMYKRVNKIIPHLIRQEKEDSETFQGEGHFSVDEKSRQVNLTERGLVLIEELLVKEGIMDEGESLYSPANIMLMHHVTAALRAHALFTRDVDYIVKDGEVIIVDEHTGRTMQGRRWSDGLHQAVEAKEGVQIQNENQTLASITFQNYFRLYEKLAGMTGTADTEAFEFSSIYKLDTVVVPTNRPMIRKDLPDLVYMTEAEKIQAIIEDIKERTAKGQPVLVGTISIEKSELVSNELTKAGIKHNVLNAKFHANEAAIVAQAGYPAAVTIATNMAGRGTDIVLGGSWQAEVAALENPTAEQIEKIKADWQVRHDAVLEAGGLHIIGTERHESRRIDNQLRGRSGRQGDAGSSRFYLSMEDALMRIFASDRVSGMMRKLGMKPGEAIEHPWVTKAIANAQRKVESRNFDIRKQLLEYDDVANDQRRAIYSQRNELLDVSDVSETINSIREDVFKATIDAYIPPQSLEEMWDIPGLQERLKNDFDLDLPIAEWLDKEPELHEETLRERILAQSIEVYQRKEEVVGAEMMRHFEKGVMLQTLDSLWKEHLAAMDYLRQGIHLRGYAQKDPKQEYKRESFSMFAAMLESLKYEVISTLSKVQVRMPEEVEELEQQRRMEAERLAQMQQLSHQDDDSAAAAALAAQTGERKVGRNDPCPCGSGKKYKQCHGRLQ

| SMILES | Percent Effect [1] [%] | Percent Effect [2] [%] | Percent Effect [3] [%] | Percent Effect [4] [%] | Percent Effect (Trypanosoma cruzi) [%] | Percent Effect [5] [%] | Percent Effect [6] [%] | Percent Effect (Homo sapiens) [%] | Percent Effect [7] [%] | Percent Effect [8] [%] | Percent Effect [9] [%] |
| --- | --- | --- | --- | --- | --- | --- | --- | --- | --- | --- | --- |
| O=C(NCCNc1ncccn1)Nc1cc(C(F)(F)F)c[nH]c1=O | -4.49 | 8.11 | 2.74 | 1.17 | 1.02 | -2.4 | 0.539 | 8.76 | 6.93 | 15.8 | -3.38 |
| N#CC1(C(=O)N2CCN(Cc3cscn3)CC2)CCCC1 | -4.16 | 10.1 | -7.12 | -4.28 | -8.78 | 2.66 | 3.19 | 29.4 | 0.493 | 1.27 | -7.41 |
| c1cn(Cc2nnc(C3CCN(C4CCOCC4)CC3)n2C2CC2)cn1 | -3.73 | 2.67 | -3.77 | -0.983 | -3.21 | 0 | 26.7 | 21.6 | 2.73 | 3.7 | -5.45 |
| CCS(=O)(=O)N1CCc2ccc(NC(=O)Nc3cccc(SC)c3)cc21 | -1.43 | -20.8 | 1.15 | 1.13 | 0.69 | -3.23 | 17.6 | 77.5 | -48.7 | -73.1 | -5.8 |
| Cn1cnc(-c2cc(C(=O)N3CCOCC3)c3ccccn23)c1 | -2.02 | 10.8 | 17.9 | -4.69 | -3.42 | 17.5 | 26.6 | -15.6 | 3.24 | 10.3 | -3.5 |
| Cc1nccn1C1CCCN(C(=O)c2ccc3c(c2)COC3)C1 (configuration not stated) | -0.738 | -2.7 | -1 | 7.4 | 3.44 | 0.554 | -5.39 | -3.77 | 4.95 | 13.4 | -0.0787 |
| CCn1ncc2c1C(COC)CN(Cc1ccc(OC)cc1)C2 (configuration not stated) | -1.81 | 5.41 | -4.68 | 14.4 | 2.44 | 0.744 | 3.35 | 40 | 2.15 | 6.17 | -11.4 |
| COCCN1C(=O)CC(N2CCN(c3ccc(F)cc3)CC2)C1=O (configuration not stated) | 0.82 | 10.5 | 2.05 | -7.33 | -0.0974 | -1.18 | 10.3 | 14.5 | -3.19 | 5.2 | -4.78 |
| COc1ccc(CN2CCn3cc(Cn4cccn4)nc3C2)cc1 | -0.217 | 5.2 | 5.77 | -3.88 | -5.03 | -3.23 | 9.4 | -15 | 5.29 | -8.97 | -4.7 |
| CCn1ccnc1CN1CCCN(C(=O)c2sccc2C#N)CC1 | -2.7 | -2.53 | 1.18 | 1.09 | 0.472 | 1.52 | -4.01 | -12.1 | 6.4 | 8.86 | 0.721 |
| CC(C)n1cc(C(=O)N2Cc3ccccc3OC3(CCOCC3)C2)cn1 | -4.16 | 9.46 | 5.88 | -5.24 | -8.1 | -9.05 | 14.5 | 28.1 | -3.23 | -1.3 | -13.3 |
| Cc1ccc(N2CCN(C(=O)COc3nccc(C)n3)CC2)nn1 | -4.66 | 21.9 | -13.9 | 17.7 | 7.44 | 6.36 | 11.4 | 16 | 7.53 | 17.5 | -9.03 |
| CN(C)C(=O)N1CCN(C(=O)C(c2ccccc2F)N(C)C)CC1 (configuration not stated) | -3.25 | 9.72 | -8.74 | 14.1 | 6.71 | 7.06 | 14 | -4.8 | 4.21 | 7.69 | -9.49 |
| CN(C)C1CCN(C(=O)NCc2ccccc2Cn2cncn2)CC1 | -2.11 | 10.8 | -1.1 | 10.9 | 7.72 | 6.19 | 12.2 | 18.3 | 7.94 | 17.1 | -1.22 |
| CCc1noc(CNc2ccc(C(=O)N3CCCC(C)C3)cc2C)n1 (configuration not stated) | -4.09 | 0 | 2.37 | 9.47 | 1.69 | 3.2 | 3.88 | 9.39 | 4.85 | 2.44 | -8.29 |
| CCS(=O)(=O)NC(C(=O)NC)c1ccc(F)c(F)c1 (configuration not stated) | -1.19 | 2.7 | -9.93 | 0.659 | 0.195 | 2.92 | 10.7 | -11.3 | 9.9 | 20.7 | -7.3 |
| Cc1nn(C)c(C)c1C1COCCN1C(=O)Cc1cccc(F)c1 (configuration not stated) | -0.171 | 13.7 | -6.33 | 3.58 | -3.13 | -1.82 | 17.6 | 33.3 | 1.07 | 5 | -4.69 |
| CCCc1cc(C(=O)N2CCCC(n3ccnc3C)C2)[nH]n1 (configuration not stated) | -3.55 | 5.06 | -3.54 | 9.52 | 3.87 | 3.04 | -7.94 | 15.5 | 3.45 | 11.4 | -1.51 |
| CCc1nccn1C1CCCN(C(=O)c2cnn(C)c2C2CC2)C1 (configuration not stated) | -5.61 | 8.11 | -0.679 | 1.6 | -6.51 | -4.41 | 6.49 | 23.9 | 3.45 | 6.17 | -2.99 |
| COc1cc(CNCc2ccnc(N3CCOCC3)c2)cc(Cl)c1OC | -5.46 | 16.2 | -4.43 | 13.4 | 0.0943 | -5.21 | 3.78 | 27.8 | 5.42 | 18.5 | -8.15 |
| O=C(O)c1cc(S(=O)(=O)Nc2ccc(Cl)cc2)cc2c1OCCO2 | -4.18 | -8.86 | 4.72 | 2.13 | -2.97 | 4.09 | 8.75 | -2.12 | -18.8 | -15.2 | -21.4 |
| Cc1nc([C@@H]2C[C@@H]3CCN(C(=O)c4ccnnc4)C[C@H]3O2)sc1C | -3.66 | 18.2 | -2.5 | -0.581 | 5.42 | 1.94 | 14.4 | 16.5 | 4.23 | 16.7 | -7.55 |
